The record followed here is PubChem BioAssay (NCATS).

Records with an inconclusive call do not appear. A call without a number means that no potency is given here. Active and inactive are the calls of the source. Calls come from the whole dose curve; as a rule, active = well fitted curve in the direction sought with a large enough effect; inconclusive = small, poorly fitted or top-dose-only effect, or another doubt; inactive = no such curve, though single readings can be large; an effect the other way counts as inactive or inconclusive.

The target of assay [1] is Aldehyde dehydrogenase, mitochondrial (Homo sapiens) (UniProt P05091). The assay can be described thus: qHTS for Inhibitors of the Aldehyde Dehydrogenase Family (ALDH2) Primary screen (AID 2061308; note: nearly all actives have a fitted effect of over 55% in size). (In general: qHTS replaces the single test concentration by a dilution series.)
The target in assay [2] is Retinaldehyde dehydrogenase 3 (Homo sapiens) (UniProt P47895). The assay can be described thus: qHTS for Inhibitors of the Aldehyde Dehydrogenase Family (ALDH1A3) Primary screen (AID 2061315).

As for `Cc1nc(-c2ccc(S(=O)(=O)Nc3ccc(C)c(C)c3)s2)cs1`, the Potency result in assay [1] and in assay [2] was “inactive” each time.

As for `O=C(Nc1ccc2c(c1)OCCO2)Nc1nnc(-c2ccncc2)s1`, the Potency entry in assay [1] and in assay [2] was “inactive” throughout.

Consider `CC[C@]1(O)C[C@H]2CN(CCC3C(=Nc4ccccc43)[C@@](C(=O)OC)(c3cc4c(cc3OC)N(C)[C@H]3[C@@](O)(C(N)=O)[C@H](O)[C@]5(CC)C=CCN6CC[C@]43[C@@H]65)C2)C1` (stereo partly specified), for which the Potency entry in assay [1] and in assay [2] was “inactive” in each case.

For `CC(C)(C)OC(=O)Cc1nnc(-c2nc3ccccc3[nH]2)s1`, the Potency result in assay [1] and in assay [2] was “inactive” each time.

In the case of `CC(C)c1ccc(NC(=O)c2cccs2)c(-c2nc3ccccc3[nH]c2=O)c1`, the Potency result in assay [1] and in assay [2] was “inactive” throughout.

For the compound `O=C(OCC#CCSc1nnc(-c2cccc3ccccc23)o1)c1ccc(SC(F)(F)F)cc1`, the Potency result in assay [1] and in assay [2] was “inactive” in each case.

Consider `O=C1c2ccccc2C(=O)N1c1noc2ccccc12`, for which the Potency result in assay [1] and in assay [2] was “inactive” in each case.

Turning to `COc1ccc(C2c3c(nc(Cc4ccccc4)[nH]c3=O)Oc3ccc4ccccc4c32)cc1OC` (stereo unspecified), the Potency entry in assay [1] and in assay [2] was “inactive” throughout.

On to `O=C(Nc1ccc(Cl)c(Cl)c1)Nc1nc(-c2ccncc2)cs1`, for which the Potency entry in assay [1] and in assay [2] was “inactive” in each case.

Regarding `COc1cc(F)c(S(=O)(=O)N2CCCN(S(=O)(=O)c3cccc(N)c3)CC2)c(F)c1`, the Potency entry in assay [1] and in assay [2] was “inactive” each time.

Turning to `O=C(Cc1nc2ccc(Cl)cc2[nH]1)Nc1ccc(S(=O)(=O)Nc2nccs2)cc1`, the Potency result in assay [1] and in assay [2] was “inactive” in each case.

Take `COc1ccc(C)cc1NC(=O)C(OC(=O)CNC(=O)c1ccccc1)c1ccccc1` (stereo unspecified): the Potency entry in assay [1] and in assay [2] was “inactive” in each case.

For the compound `C[C@@H]1[C@H]2[C@H](O[C@@H]3O[C@H](CO)[C@@H](O)[C@H](O)[C@H]3O)OC=C(C(=O)O)[C@H]2C[C@@H]1O`, the Potency entry in assay [1] and in assay [2] was “inactive” throughout.

With `N#Cc1cccc(NC(=O)Nc2nnc(-c3ccncc3)s2)c1`, the Potency result in assay [1] and in assay [2] was “inactive” in each case.

Consider `CCCn1c(C)nc2c(NCC3CCCN3CC)nc(C)nc21` (stereo unspecified), for which the Potency result in assay [1] and in assay [2] was “inactive” each time.

On to `Cc1cc(C)nc(NC(=S)N2CCN(c3ccc(C(F)(F)F)cc3C(F)(F)F)CC2)c1`, for which the Potency entry in assay [1] and in assay [2] was “inactive” in each case.

On to `COc1cccc(C(=O)Nc2ccc([S+](=O)([O-])Nc3nccs3)cc2)c1O`, for which the Potency entry in assay [1] and in assay [2] was “inactive” each time.

With `CNc1oc(-c2cccc3cnccc23)nc1C#N`, the Potency entry in assay [1] and in assay [2] was “inactive” each time.

In the case of `Cc1cnc(-c2ccccc2C(C)C)nc1NCC1CCN(c2cccnc2)CC1`, the Potency entry in assay [1] and in assay [2] was “inactive” each time.

In the case of `Cc1cnc(-c2ccccc2C(C)C)nc1NC(C)c1ccc(-c2cccnc2)cc1` (stereo unspecified), the Potency entry in assay [1] and in assay [2] was “inactive” throughout.

With `Cc1ccc(-c2ccc(=O)n(CCNCCc3ccccc3)n2)cc1`, the Potency result in assay [1] and in assay [2] was “inactive” in each case.

Regarding `O=C(Nc1nc(-c2ccccc2)cs1)c1cccc(NS(=O)(=O)c2nccs2)c1`, the Potency result in assay [1] and in assay [2] was “inactive” throughout.

With `Cc1c([S+](=O)([O-])N2CCN([S+](=O)([O-])c3c(F)cccc3F)CC2)sc2ccc(Cl)cc12`, the Potency entry in assay [1] and in assay [2] was “inactive” in each case.

On to `CC(=O)NC(c1cc(F)c2cccnc2c1O)C1CC1` (stereo unspecified), for which the Potency entry in assay [1] and in assay [2] was “inactive” throughout.

On to `O=C1CCc2cc(S(=O)(=O)Nc3cccnc3)ccc2N1`, for which the Potency result in assay [1] and in assay [2] was “inactive” each time.

Turning to `COc1ccccc1S(=O)(=O)Nc1ccc2c(c1)CN(C)C(=O)N2`, the Potency entry in assay [1] and in assay [2] was “inactive” each time.

Turning to `C(#Cc1cccs1)c1cccnc1`, the Potency result in assay [1] and in assay [2] was “inactive” throughout.

`O=C(O)c1ccccc1-c1noc(-c2ccccc2F)n1`: the Potency entry in assay [1] and in assay [2] was “inactive” throughout.

`O=C(O)c1ccc2c(c1)C(=O)N([C@H](Cc1ccc(-c3ccccc3)cc1)C(=O)O)C2=O`: the Potency result in assay [1] and in assay [2] was “inactive” in each case.

With `Cc1ccc(S(=O)(=O)Nc2cnccc2C(=O)Nc2ccc(-c3nc4ccccc4[nH]3)cc2)cc1`, the Potency entry in assay [1] and in assay [2] was “inactive” throughout.

As to `O=C(Nc1ccc(-c2nc3ccccc3[nH]2)cc1)Nc1ccc2occc2c1`, the Potency entry in assay [1] and in assay [2] was “inactive” in each case.

`CC1(C(=O)O)CCCC2(C)C3CCC4CC3(CCC12)CC4(O)CO` (stereo unspecified): the Potency result in assay [1] and in assay [2] was “inactive” in each case.

Consider `Cc1ccsc1CNc1ncnc2ccc(-c3ccc4c(c3)OCO4)cc12`, for which the Potency entry in assay [1] and in assay [2] was “inactive” throughout.

As for `Cc1ccc(OCCn2c(CCNC(=O)Cc3ccc(F)cc3F)nc3ccccc32)cc1`, the Potency entry in assay [1] and in assay [2] was “inactive” throughout.

For the compound `CCCCNc1nc(C)nc2c1nc(-c1ccccc1)n2CCN(C)C`, the Potency result in assay [1] and in assay [2] was “inactive” in each case.

Consider `Cc1cc(C)nc(NC(=S)N2CCN(c3nncs3)CC2)c1`, for which the Potency entry in assay [1] and in assay [2] was “inactive” in each case.

Regarding `COc1cccc(C(=O)Nc2ccc(-c3nc4ccccc4[nH]3)cc2)c1`, the Potency result in assay [1] and in assay [2] was “inactive” throughout.

`Cc1ccc(-c2ccc(=O)n(CC(=O)N(C)C(C)C(C)C)n2)cc1` (stereo unspecified): the Potency result in assay [1] and in assay [2] was “inactive” throughout.

With `O=S(=O)(c1cccc(O)c1)N1CCN(S(=O)(=O)c2c(F)cccc2F)CC1`, the Potency entry in assay [1] and in assay [2] was “inactive” in each case.

For the compound `O=c1c2ccccc2nc2sc(NCc3ccc(Cc4ccccc4)cc3)nn12`, the Potency result in assay [1] and in assay [2] was “inactive” throughout.

As for `Cc1cc(C)n2ncc(C(=O)Nc3ccncc3)c2n1`, the Potency entry in assay [1] and in assay [2] was “inactive” each time.

With `CCn1c2cc(C)sc2c2cnn(Cc3ccccc3F)c(=O)c21`, the Potency entry in assay [1] and in assay [2] was “inactive” throughout.

In the case of `Cc1nc(C)c2c(n1)N(Cc1ccc(-c3ccccc3-c3nn[nH]n3)cc1)C(=O)CC2`, the Potency result in assay [1] and in assay [2] was “inactive” in each case.
